Results filed as inconclusive are left out. Activity calls are given as the source filed them. Calls follow the shape of the dose curve; as a rule, active = well fitted curve in the direction sought with a large enough effect; inconclusive = small, poorly fitted or top-dose-only effect, or another doubt; inactive = no such curve, though single readings can be large; an effect the other way counts as inactive or inconclusive.
What was measured:
[1] = biological target: Glutathione peroxidase 1 (Homo sapiens) (UniProt P07203); test: Primary qHTS Assay for Inhibitors of Recombinant Selenoprotein Glutathione Peroxidase 1 (GPX1) (AID 1845191); also: nearly all actives have a fitted effect of over 65% in size; as to activity, negative = inhibition: % is scaled to controls: 0 for no effect and ±100 for the full control effect
Glutathione peroxidase 1 (Homo sapiens), sequence (P07203 whole entry, looked up): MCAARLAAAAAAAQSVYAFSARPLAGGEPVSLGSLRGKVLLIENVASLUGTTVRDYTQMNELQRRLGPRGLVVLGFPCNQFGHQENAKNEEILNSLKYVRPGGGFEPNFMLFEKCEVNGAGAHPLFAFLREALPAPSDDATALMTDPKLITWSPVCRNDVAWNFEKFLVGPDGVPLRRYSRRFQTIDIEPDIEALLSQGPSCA
Procedure, shortened: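 Recombinant GPX1 (10 nM final) was preincubated with compound for 30 min at room temperature, then reacted with 1 mM GSH, 0.5 mM CHP, 0.5 mM NADPH and 100 nM glutathione reductase; NADPH fluorescence (340/450 nm) was read at 0 and 15 min.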

[2] = biological target: Phospholipid hydroperoxide glutathione peroxidase GPX4 (Homo sapiens) (UniProt P36969); test: Primary qHTS Assay for Inhibitors of Recombinant Selenoprotein Glutathione Peroxidase 4 (GPX4) (AID 1845192); also: nearly all actives have a fitted effect of over 65% in size; as to activity change, negative = inhibition: series mostly up to about 50 µM; % is scaled to controls: 0 for no effect and ±100 for the full control effect
Phospholipid hydroperoxide glutathione peroxidase GPX4 (Homo sapiens), sequence (P36969 whole entry, looked up): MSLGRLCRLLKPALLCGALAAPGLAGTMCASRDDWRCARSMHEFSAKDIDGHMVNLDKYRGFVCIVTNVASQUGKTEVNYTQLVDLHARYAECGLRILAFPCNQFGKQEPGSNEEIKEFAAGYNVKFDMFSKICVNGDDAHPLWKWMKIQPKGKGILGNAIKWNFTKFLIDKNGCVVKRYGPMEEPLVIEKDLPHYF
Procedure, shortened: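 GR-coupled readout: 100 nM GR, 1 mM GSH, 0.5 mM NADPH; NADPH fluorescence (ex 340/em 450 nm) read at t=0 and after 15 min RT. GPX4 200 nM, preincubated 30 min with compound; substrate 0.5 mM CHP.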

[3] = biological target: Luciferin 4-monooxygenase (Photinus pyralis) (UniProt P08659); test: Primary firefly luciferase (FLuc) qHTS assay for identification of artifact compounds. (AID 1845220); also: nearly all actives have a fitted effect of over 60% in size;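 as to activity change, negative = inhibition: series mostly up to about 54 µM; plate controls were DMSO vehicle for no effect and no enzyme for full effect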
Procedure, shortened: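 In this counter-screen for luciferase artifacts, test compounds met substrate (10 uM each luciferin and ATP) before 10 nM enzyme started the reaction. Light output was measured 5 min later.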

[4] = test system: Nanoluciferase (engineered Oplophorus gracilirostris luciferase); test: Primary Nanoluciferase (NLuc) qHTS assay for identification of artifact compounds. (AID 1845222);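 also: NLuc secreted into diluted conditioned medium of S16 cells; series mostly up to about 54 µM; 0% = DMSO and -100% = no enzyme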
Procedure, shortened: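 Using secreted nanoluciferase in S16 culture medium (0.22 um filtered, 1:55 dilution), compounds were preincubated 15 min at RT. Signal was generated with Nano-Glo reagent (1:100) over 5 min.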

[5] = Primary redox qHTS assay for identification of artifact compounds. (AID 1845223);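 also: 0% = DMSO and 100% = reference compound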
Procedure, shortened: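 Amplex Red (25 uM) and HRP (250 mU/mL) in HBSS, with compounds for 15 min, then 250 uM DTT for 30 min, room temperature, dark. Fluorescence 525/598 nm read; normalized to DMSO and 10 uM DA3003; Hill fit.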

COC(=O)C1=CO[C@@H](O[C@@H]2O[C@H](CO)[C@@H](O)[C@H](O)[C@H]2O)[C@@H]2[C@@H](C)[C@@H](OC(=O)/C=C/c3ccccc3)[C@@H](O)[C@H]12
inactive: Potency [1] | Potency [2] | Potency [3] | Potency [4]

C=C1CCC2(C(=O)OC3OC(CO)C(O)C(O)C3O)CCC3(C)C(=CCC4C5(C)CCC(OC6OC(CO)C(OC7OC(C)C(O)C(O)C7O)C(OC7OCC(O)C(O)C7O)C6O)C(C)(C)C5CCC43C)C2C1 (stereo unspecified)
inactive: Potency [1] | Potency [2] | activity change, negative = inhibition [3] 3.5% [at 11.6 µM] | activity, negative = inhibition [4] 0.389% [at 11.6 µM]

C=CC(C)(O)CC/C=C(\C)C1CC=C(C)C(=O)O1 (stereo unspecified)
inactive: Potency [1] | Potency [2] | Potency [3] | Potency [4]

CC1=COC(OC2OC(CO)C(O)C(O)C2O)C2C(CO)CC(OC(=O)/C=C/c3ccc(O)cc3)C12 (stereo unspecified)
inactive: Potency [1] | Potency [2] | Potency [3] | Potency [4] | Potency [5]

CC1OC(OC2C(OC3C(O[C@H]4CC[C@@]5(C)C(CC[C@]6(C)C5C(=O)CC5=C7CC(C)(C)CC(O)[C@]7(C)CC[C@]56C)C4(C)C)OC(C(=O)O)C(O)C3O)OCC(O)C2O)C(O)C(O)C1O (stereo partly specified)
inactive: Potency [1] | Potency [2] | activity change, negative = inhibition [3] 0.49% [at 11.6 µM] | activity, negative = inhibition [4] -10.9% [at 11.6 µM]

C=C1CCC2C(C)(C)CC(=O)CC2(C)C1CCC(C)CCO (stereo unspecified)
inactive: Potency [1] | Potency [2] | Potency [3] | Potency [4]

CN(C)c1ccc(C2O[C@@H](c3ccccc3)C[C@H](c3ccccc3)O2)cc1 (stereo partly specified)
inactive: Potency [1] | Potency [2] | Potency [3] | Potency [4] | Potency [5]

CC1(CO)CCCC2(C)C3COC(=O)C3=CC(O)C12 (stereo unspecified)
inactive: Potency [1] | Potency [2] | Potency [3] | Potency [4]

C[C@@]12CC3(S(=O)(=O)O)OC(O1)[C@]1(COC(=O)c4ccccc4)[C@H]3C[C@]21O[C@@H]1O[C@H](CO)[C@@H](O)[C@H](O)[C@H]1O
inactive: Potency [1] | Potency [2] | Potency [3] | Potency [4] | Potency [5]

COc1c2c(c(C)c3c1C(=O)OC3)OC1(C)CC(O)C34OC(OC)(CC(O)C3(C)C1C2)OC4(C)C (stereo unspecified)
inactive: Potency [1] | Potency [2] | Potency [3] | Potency [4]

C/C=C1/[C@H](O[C@@H]2O[C@H](CO)[C@@H](O)[C@H](O)[C@H]2O)OC=C(C(=O)OC)[C@H]1CC(=O)OCCc1ccc(OC(=O)C[C@@H]2C(C(=O)OC)=CO[C@@H](O[C@@H]3O[C@H](CO)[C@@H](O)[C@H](O)[C@H]3O)/C2=C/C)cc1
inactive: Potency [1] | Potency [2] | activity change, negative = inhibition [3] 2.52% [at 11.6 µM] | activity, negative = inhibition [4] 2.4% [at 11.6 µM]

NC1(c2ccc(NC(=O)c3ccnc(-c4cc(C(=O)O)ccn4)c3)cc2)CC1
inactive: Potency [1] | Potency [2] | Potency [3] | Potency [4] | Potency [5]

CC(=O)/C=C/C1(O)C(C)=CC(=O)CC1(C)C (stereo unspecified)
inactive: Potency [1] | Potency [2] | Potency [3] | Potency [4] | Potency [5]

CC(=O)c1ccc(O[C@@H]2O[C@H](CO[C@@H]3OC[C@@H](O)[C@H](O)[C@H]3O)[C@@H](O)[C@H](O)[C@H]2O)cc1
inactive: Potency [1] | Potency [2] | Potency [3] | Potency [4]

O=C(Nc1ccc(N2CCC(C(=O)N3CCOCC3)CC2)cc1)c1cnc(Oc2ccccc2)nc1
inactive: Potency [1] | Potency [2] | Potency [3] | Potency [4]

C/C=C/C=C/C=C/C(=O)N(C)C(C(=O)NC(C)C(=O)N1CCCC1C(N)=O)C(C)C (stereo unspecified)
inactive: Potency [1] | Potency [2] | Potency [3] | Potency [4]

CN1CCN(C2=Nc3ccccc3Nc3ccc(O)cc32)CC1
inactive: Potency [1] | Potency [2] | Potency [3] | Potency [4]

CC1CC=C2C1CC1(O)C(=O)CC2(C)C1(C)CO (stereo unspecified)
inactive: Potency [1] | Potency [2] | Potency [3] | Potency [4]

COc1ccc(/C=C/C(=O)O[C@@H]2[C@@H](O)[C@@H](O)[C@H](O[C@H]3[C@@H]4C=CO[C@@H](O[C@@H]5O[C@H](CO)[C@@H](O)[C@H](O)[C@H]5O)[C@@H]4[C@@]4(CO)O[C@@H]34)O[C@H]2C)cc1
inactive: Potency [1] | Potency [2] | Potency [3] | Potency [4]

COc1cc(/C=C/CO[C@@H]2O[C@H](CO)[C@@H](O)[C@H](O)[C@H]2O)cc(OC)c1O[C@@H]1O[C@H](CO)[C@@H](O)[C@H](O)[C@H]1O
inactive: Potency [1] | Potency [2] | Potency [3] | Potency [4] | Potency [5]

CC1CC(=O)C2C(O)(C1)CC(O)C13OC1c1c(O)cccc1C(=O)C23O (stereo unspecified)
inactive: Potency [1] | Potency [2] | Potency [3] | Potency [4] | Potency [5]

CS(=O)(=O)c1ccccc1N1CCN(c2nc3c(c(=O)[nH]2)CSCC3)CC1
inactive: Potency [1] | Potency [2] | Potency [3] | Potency [4] | Potency [5]

C=C1CC23CC1CCC2C12OC(=O)C(C)(C(O)C(O)C1O)C2C3C(=O)O (stereo unspecified)
inactive: Potency [1] | Potency [2] | Potency [3] | Potency [4] | Potency [5]

C[C@@H]1C[C@@H](O)[C@@]2(CO)C(CO)=CCC[C@@H]2[C@@]12C[C@@H](c1ccoc1)OC2=O
inactive: Potency [1] | Potency [2] | Potency [3] | Potency [4] | Potency [5]

O=C(O)/C=C/c1ccc2occc2c1O[C@@H]1O[C@H](CO)[C@@H](O)[C@H](O)[C@H]1O
inactive: Potency [1] | Potency [2] | Potency [3] | Potency [4] | Potency [5]

CC(=O)c1c(C)cccc1O[C@@H]1O[C@H](CO)[C@@H](O)[C@H](O)[C@H]1O
inactive: Potency [1] | Potency [2] | Potency [3] | Potency [4] | Potency [5]

CC(C)CC(=O)NCCn1cc(C(=O)O)c(=O)cc1C(O)c1ccccc1 (stereo unspecified)
inactive: Potency [1] | Potency [2] | Potency [3] | Potency [4] | Potency [5]
